This is part of a sample that, as a whole, favours compounds with a hit. Of some 83,000 tested, about 20% had one in any assay.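 Single-concentration screen, 48 h exposure, 96-well plates. Endpoint: percent growth. Below 10 = active.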 Active and inactive are the calls of the source.
Assays:
Experiment in all cases: NCI-60 one-dose screen, 48 h (100 = growth as untreated, 0 = no growth, -100 = all killed)
Settings in all cases: 10 µM unless noted
HCT-15 colon = system: HCT-15 colon
HT29 colon = system: HT29 colon
SNB-75 CNS = system: SNB-75 CNS
SNB-19 CNS = system: SNB-19 CNS
U251 CNS = system: U251 CNS
PC-3 prostate = system: PC-3 prostate
SK-MEL-5 melanoma = system: SK-MEL-5 melanoma
UACC-62 melanoma = system: UACC-62 melanoma
LOX IMVI melanoma = system: LOX IMVI melanoma
SK-MEL-28 melanoma = system: SK-MEL-28 melanoma
SN12C renal = system: SN12C renal
UO-31 renal = system: UO-31 renal
TK-10 renal = system: TK-10 renal
ACHN renal = system: ACHN renal
CAKI-1 renal = system: CAKI-1 renal
A498 renal = system: A498 renal
CCRF-CEM leukemia = system: CCRF-CEM leukemia
MOLT-4 leukemia = system: MOLT-4 leukemia

Measured: growth

CC(C)(C)c1ccc(Cn2c(-c3nonc3N)nc3ccccc32)cc1
inactive: HCT-15 colon 49.1% | HT29 colon 41.6% | SNB-75 CNS 61.7% | SNB-19 CNS 77.4% | U251 CNS 64.5% | PC-3 prostate 67.4% | SK-MEL-5 melanoma 74.9% | UACC-62 melanoma 69.5% | LOX IMVI melanoma 70.2% | SK-MEL-28 melanoma 72.7% | SN12C renal 73.6% | UO-31 renal 51.4% | TK-10 renal 81.9% | ACHN renal 77.3% | CAKI-1 renal 62.2% | A498 renal 80.1% | CCRF-CEM leukemia 46.7% | MOLT-4 leukemia 62.6%

C/C(=N\OC(=O)Nc1ccccc1)c1ccccc1
inactive: HCT-15 colon 96.8% | HT29 colon 105% | SNB-75 CNS 87.7% | SNB-19 CNS 103% | U251 CNS 89.7% | PC-3 prostate 99.4% | SK-MEL-5 melanoma 95.6% | UACC-62 melanoma 94.2% | LOX IMVI melanoma 110% | SK-MEL-28 melanoma 101% | SN12C renal 94.8% | UO-31 renal 88.7% | TK-10 renal 115% | ACHN renal 106% | CAKI-1 renal 114% | A498 renal 39.4% | CCRF-CEM leukemia 99.1% | MOLT-4 leukemia 94%

O=C(Nc1ccccc1)C(CCCCN1C(=O)c2ccccc2C1=O)N1C(=O)c2ccccc2C1=O (configuration not stated)
inactive: HCT-15 colon 102% | HT29 colon 107% | SNB-75 CNS 88.5% | SNB-19 CNS 101% | U251 CNS 102% | PC-3 prostate 98.5% | SK-MEL-5 melanoma 101% | UACC-62 melanoma 98.9% | LOX IMVI melanoma 101% | SK-MEL-28 melanoma 107% | SN12C renal 102% | UO-31 renal 84.3% | TK-10 renal 105% | ACHN renal 103% | CAKI-1 renal 105% | A498 renal 99.1% | CCRF-CEM leukemia 100% | MOLT-4 leukemia 96.5%

Cc1nc2ccc(Nc3nc(NCCN4CCOCC4)nc(Nc4ccc(F)cc4)n3)cc2n1Cc1ccccc1
active: HCT-15 colon -0.585% | HT29 colon -33.6% | UACC-62 melanoma -24.8% | LOX IMVI melanoma 5.7% | SK-MEL-28 melanoma -67.2% | A498 renal -13.9%
inactive: SNB-75 CNS 50.6% | SNB-19 CNS 78.7% | U251 CNS 28.7% | PC-3 prostate 71.5% | SK-MEL-5 melanoma 14.2% | SN12C renal 61.8% | UO-31 renal 37.3% | TK-10 renal 60.6% | ACHN renal 52.2% | CAKI-1 renal 55.6% | CCRF-CEM leukemia 29.5% | MOLT-4 leukemia 22.7%

Cc1cc(C)c2c(NC(=O)Nc3ccc(Cl)c(Cl)c3)n[nH]c2n1
inactive: HCT-15 colon 100% | HT29 colon 96.9% | SNB-75 CNS 88.7% | SNB-19 CNS 101% | U251 CNS 102% | PC-3 prostate 103% | SK-MEL-5 melanoma 103% | UACC-62 melanoma 103% | LOX IMVI melanoma 99.8% | SK-MEL-28 melanoma 104% | SN12C renal 103% | UO-31 renal 90.2% | TK-10 renal 112% | ACHN renal 109% | CAKI-1 renal 91.6% | A498 renal 101% | CCRF-CEM leukemia 102% | MOLT-4 leukemia 98.3%

Cc1cc(C#Cc2ccccc2)ccc1-n1c(/C=C/c2ccc(F)cc2)nc2ccccc2c1=O
inactive: HCT-15 colon 69.8% | HT29 colon 59.3% | SNB-75 CNS 86.5% | SNB-19 CNS 88.5% | U251 CNS 82% | PC-3 prostate 18.2% | SK-MEL-5 melanoma 36.8% | UACC-62 melanoma 55.1% | LOX IMVI melanoma 71.2% | SK-MEL-28 melanoma 94.4% | SN12C renal 73% | UO-31 renal 36.2% | TK-10 renal 94.4% | ACHN renal 78.6% | CAKI-1 renal 55.2% | A498 renal 94.1% | CCRF-CEM leukemia 74.3% | MOLT-4 leukemia 44.7%

[Ag].[Ag].[NH-]S(=O)(=O)c1ccc(N=Nc2cc(N=Nc3ccc(S([NH-])(=O)=O)cc3)c3c(NC(=O)C(Cl)Cl)cccc3c2OC(=O)C(Cl)Cl)cc1.[c-]1nccs1.[c-]1nccs1
inactive: HCT-15 colon 79% | HT29 colon 76.2% | SNB-75 CNS 51.3% | SNB-19 CNS 80.7% | U251 CNS 75.2% | PC-3 prostate 48.2% | SK-MEL-5 melanoma 35.6% | UACC-62 melanoma 91.8% | LOX IMVI melanoma 78.7% | SK-MEL-28 melanoma 89.1% | SN12C renal 89.6% | UO-31 renal 69.4% | TK-10 renal 108% | ACHN renal 52.3% | CAKI-1 renal 59.1% | A498 renal 101% | CCRF-CEM leukemia 44.7% | MOLT-4 leukemia 78.4%

O=C1C=CC(=O)N1CO
inactive: HCT-15 colon 116% | HT29 colon 105% | SNB-75 CNS 100% | SNB-19 CNS 103% | U251 CNS 117% | PC-3 prostate 102% | SK-MEL-5 melanoma 114% | UACC-62 melanoma 106% | LOX IMVI melanoma 120% | SK-MEL-28 melanoma 117% | SN12C renal 99% | UO-31 renal 89.1% | TK-10 renal 114% | ACHN renal 108% | CAKI-1 renal 117% | A498 renal 113% | CCRF-CEM leukemia 101%
active: MOLT-4 leukemia -32.2%

COc1ccccc1NC(=O)OCC12COCN1COC2
inactive: HCT-15 colon 97.2% | HT29 colon 109% | SNB-75 CNS 97.6% | SNB-19 CNS 94.4% | U251 CNS 91.1% | PC-3 prostate 101% | SK-MEL-5 melanoma 99.5% | UACC-62 melanoma 99.7% | LOX IMVI melanoma 107% | SK-MEL-28 melanoma 108% | SN12C renal 100% | UO-31 renal 94.9% | TK-10 renal 108% | ACHN renal 102% | CAKI-1 renal 100% | CCRF-CEM leukemia 102% | MOLT-4 leukemia 95.9%

Cc1cc(C)c(C#N)c(SCC(=O)c2sc3c(C#N)c(C)cc(C)[n+]3c2[O-])n1
inactive: HCT-15 colon 15.9% | SNB-19 CNS 75.5% | PC-3 prostate 24% | SK-MEL-5 melanoma 10.8% | UACC-62 melanoma 47.9% | LOX IMVI melanoma 20.4% | SK-MEL-28 melanoma 30.3% | SN12C renal 31.4% | UO-31 renal 45.5% | TK-10 renal 35.3% | ACHN renal 31%
active: HT29 colon -26.1% | SNB-75 CNS 9% | U251 CNS 7.69% | CAKI-1 renal -6.91% | A498 renal -6.21% | CCRF-CEM leukemia 9.64% | MOLT-4 leukemia 2.71%

CCN(CC)C(Cl)=Nc1ccc(Cl)cc1
inactive: HCT-15 colon 98.1% | HT29 colon 97.3% | SNB-75 CNS 88.5% | SNB-19 CNS 95.5% | U251 CNS 94% | PC-3 prostate 103% | SK-MEL-5 melanoma 102% | UACC-62 melanoma 102% | LOX IMVI melanoma 102% | SK-MEL-28 melanoma 106% | SN12C renal 99.2% | UO-31 renal 87.8% | TK-10 renal 101% | ACHN renal 98.5% | CAKI-1 renal 103% | A498 renal 99.6% | CCRF-CEM leukemia 100% | MOLT-4 leukemia 95.7%

Fc1ccc(-c2ccnc3nc(-c4ccncc4)nn23)cc1
inactive: HCT-15 colon 103% | HT29 colon 97.3% | SNB-75 CNS 90.1% | SNB-19 CNS 112% | U251 CNS 104% | PC-3 prostate 97.2% | SK-MEL-5 melanoma 106% | UACC-62 melanoma 116% | LOX IMVI melanoma 100% | SK-MEL-28 melanoma 111% | SN12C renal 110% | UO-31 renal 84.5% | TK-10 renal 96.6% | ACHN renal 104% | CAKI-1 renal 92.1% | A498 renal 83.8% | CCRF-CEM leukemia 110% | MOLT-4 leukemia 94.9%

COc1ccc(OC)c(Nc2nc(-c3c(C)nc4sccn34)cs2)c1
inactive: HCT-15 colon 73.6% | HT29 colon 73.6% | SNB-75 CNS 78.4% | SNB-19 CNS 96.9% | U251 CNS 89.5% | PC-3 prostate 37.6% | SK-MEL-5 melanoma 18.8% | UACC-62 melanoma 79.6% | LOX IMVI melanoma 83.4% | SK-MEL-28 melanoma 101% | SN12C renal 90.1% | UO-31 renal 77.8% | TK-10 renal 98% | ACHN renal 79.5% | CAKI-1 renal 73.7% | A498 renal 30.7% | CCRF-CEM leukemia 38.1%
active: MOLT-4 leukemia 9.57%

N#CC1=C(N)Oc2nc[nH]c(=O)c2C1c1cccs1 (configuration not stated)
inactive: HCT-15 colon 99.8% | HT29 colon 99% | SNB-75 CNS 92.6% | SNB-19 CNS 104% | U251 CNS 96.3% | PC-3 prostate 97.9% | SK-MEL-5 melanoma 102% | UACC-62 melanoma 104% | LOX IMVI melanoma 100% | SK-MEL-28 melanoma 102% | SN12C renal 105% | UO-31 renal 97.1% | TK-10 renal 105% | ACHN renal 101% | CAKI-1 renal 94.9% | A498 renal 107% | CCRF-CEM leukemia 95% | MOLT-4 leukemia 94.3%

COc1cc(C2CC(c3ccc(Cl)cc3)=NN2C=O)ccc1OS(=O)(=O)c1ccc(C)cc1 (configuration not stated)
inactive: HCT-15 colon 89.7% | HT29 colon 99.3% | SNB-75 CNS 91.5% | SNB-19 CNS 86.7% | U251 CNS 91% | PC-3 prostate 94.4% | SK-MEL-5 melanoma 86.3% | UACC-62 melanoma 78.6% | LOX IMVI melanoma 97.2% | SK-MEL-28 melanoma 103% | SN12C renal 97.1% | UO-31 renal 85.2% | TK-10 renal 110% | ACHN renal 90.9% | CAKI-1 renal 81.4% | A498 renal 74.1% | CCRF-CEM leukemia 76.3% | MOLT-4 leukemia 91.5%

COC1=CC(c2ccc[nH]2)=N/C1=C\c1[nH]c(C)c(C(=O)CCCCCCCCC(=O)O[C@H]2CC[C@H]3C4CCc5cc(O)ccc5C4CC[C@]23C)c1C (some centres not stated)
active: SK-MEL-5 melanoma -83% | UACC-62 melanoma -48.3% | LOX IMVI melanoma -44.2% | UO-31 renal -13.3% | A498 renal -0.91%
inactive: HCT-15 colon 41% | HT29 colon 14.3% | SNB-75 CNS 19.6% | SNB-19 CNS 56.2% | U251 CNS 20.9% | PC-3 prostate 23% | SK-MEL-28 melanoma 34.5% | SN12C renal 39.6% | TK-10 renal 34.1% | ACHN renal 24.3% | CAKI-1 renal 40.5% | CCRF-CEM leukemia 11.5% | MOLT-4 leukemia 19.5%

CC(C)COC(=O)NC(C)(C)C
inactive: HCT-15 colon 98% | HT29 colon 93% | SNB-75 CNS 86.7% | SNB-19 CNS 111% | U251 CNS 107% | PC-3 prostate 102% | SK-MEL-5 melanoma 109% | UACC-62 melanoma 107% | LOX IMVI melanoma 103% | SK-MEL-28 melanoma 113% | SN12C renal 110% | UO-31 renal 95.6% | TK-10 renal 104% | ACHN renal 104% | CAKI-1 renal 96.4% | A498 renal 120% | MOLT-4 leukemia 85.4%

C=CCn1c(C)nc2cc(Nc3nc(N4CCCC4)nc4nc[nH]c34)ccc21
active: SNB-75 CNS -64.9% | A498 renal 1.35%
inactive: HCT-15 colon 94.4% | HT29 colon 12.4% | SNB-19 CNS 44.9% | U251 CNS 21.2% | PC-3 prostate 42.6% | SK-MEL-5 melanoma 49.5% | UACC-62 melanoma 31.7% | LOX IMVI melanoma 37.8% | SK-MEL-28 melanoma 30.3% | SN12C renal 36.8% | UO-31 renal 61.2% | TK-10 renal 11.8% | ACHN renal 17.8% | CAKI-1 renal 89% | CCRF-CEM leukemia 83.9% | MOLT-4 leukemia 89%

From PubChem BioAssay (NCI)
